Screening data: PubChem BioAssay, National Center for Advancing Translational Sciences (NCATS)
G9a block = qHTS Assay for Inhibitors of Histone Lysine Methyltransferase G9a; Histone-lysine N-methyltransferase EHMT2 (Homo sapiens), Q96KQ7; actives 8.8% (n = 350,000); G9a H3K9 monomethylation, AlphaScreen, 2 h; Potency, µM (series often up to 102 µM), for the others: top-dose activity, negative = inhibition, actives largely listed as inhibitors; note: % is set by controls: 0 for no effect and ±100 for the full control effect; nearly all actives have a fitted effect of over 75% in size
Target sequence (Q96KQ7 913-1193 limits assumed): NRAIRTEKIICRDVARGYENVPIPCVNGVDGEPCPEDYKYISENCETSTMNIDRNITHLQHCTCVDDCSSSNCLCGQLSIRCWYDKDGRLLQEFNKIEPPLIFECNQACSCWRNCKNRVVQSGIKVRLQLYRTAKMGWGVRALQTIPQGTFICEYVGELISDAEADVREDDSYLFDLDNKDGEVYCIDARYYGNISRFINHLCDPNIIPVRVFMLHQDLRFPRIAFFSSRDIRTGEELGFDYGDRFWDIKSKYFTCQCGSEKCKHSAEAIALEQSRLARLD
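G9a (20 nM) was preincubated 15 min with compound, then reacted 2 h at room temperature with 500 nM biotin-H3K9 peptide and 20 µM SAM. Monomethyl-H3K9 detected by AlphaScreen using anti-H3K9me1 antibody.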
BAZ2B block = qHTS Assay for Inhibitors of BAZ2B | Bromodomain adjacent to zinc finger domain protein 2B (Homo sapiens), Q9UIF8 | AlphaScreen BAZ2B-H3K14Ac peptide displacement | Potency, µM (series often up to 114 µM), for the others: at the highest dose activity change, negative = inhibition, usual class: inhibitors | actives 4.4% (n = 360,000) | AID 504333, 2011; note: % is set by controls: 0 for no effect and ±100 for the full control effect; nearly all actives have a fitted effect of over 60% in size
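Protein-peptide AlphaScreen: BAZ2B 50 nM, b-H3K14Ac 50 nM, 1x PBS pH 7.4 + 0.01% Tween-20. Preincubation 30 min RT; cpd 30 min RT (top 110 uM); beads 20 min RT, light-protected.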
L3MBTL1 inh = qHTS Assay for the Inhibitors of L3MBTL1. Lethal(3)malignant brain tumor-like protein 1 (Homo sapiens), Q9Y468. AlphaScreen L3MBTL1–H3K9me1 peptide binding. Potency, µM (highest dose often 57.1 µM), for inactives: top-dose activity, negative = inhibition, actives largely listed as inhibitors. actives 0.66% (n = 230,000). AID 485360, 2010; note: % is set by controls: 0 for no effect and ±100 for the full control effect; nearly all actives have a fitted effect of over 60% in size
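Read-out is AlphaScreen signal from streptavidin donor and nickel chelate acceptor beads (10 ug/mL final each) bridging L3MBTL1 (50 nM) and biotinylated K9-monomethylated H3(1-15) peptide (75 nM), after 30 min compound exposure at room temperature.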
Sfp PPTase inh = qHTS Assay for Inhibitors of Bacillus subtilis Sfp phosphopantetheinyl transferase (PPTase). Potency, µM, for the others: largest response in the series, negative = inhibition, actives largely listed as inhibitors. Biochemical Sfp PPTase activity, qHTS. 4'-phosphopantetheinyl transferase ffp (Bacillus subtilis), Q9F4F7. actives 3.5% (n = 310,000);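 note: the enzyme is Sfp with the accession as filed and its product quenches rhodamine fluorescence; 0% = enzyme reaction without inhibitor and -100% = no enzyme wells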
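With Hepes-Na pH 7.6 buffer containing 10 mM MgCl2, Sfp (15 nM) modified BHQ-2-YbbR (12.5 uM) using rhodamine-CoA (5 uM). Two reads 30 minutes apart at 525/598 nm yielded each well's rate.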
JMJD2A Tudor inh = qHTS Assay for Inhibitors of JMJD2A-Tudor Domain. AlphaScreen JMJD2A-Tudor / H3K4me3 peptide binding. Potency, µM (highest dose often 114 µM), for the others: at the top dose activity change, negative = inhibition, most hits filed as inhibitors. Lysine-specific demethylase 4A (Homo sapiens), O75164. actives 4.4% (n = 390,000); note: % is set by controls: 0 for no effect and ±100 for the full control effect; nearly all actives have a fitted effect of over 50% in size
HP1b binding inh = HTS for Inhibitors of HP1-beta Chromodomain Interactions with Methylated Histone Tails; Chromobox protein homolog 1 (Homo sapiens), P83916; AlphaScreen HP1-beta / biotin-H3K9me3 peptide binding; Potency, µM (titrated, usually from 114 µM), for inactives: at the top dose activity change, negative = inhibition, usual class: inhibitors; actives 0.56% (n = 390,000); AID 540317, 2011; note: nearly all actives have a fitted effect of over 70% in size
Target sequence (P83916 whole entry, looked up): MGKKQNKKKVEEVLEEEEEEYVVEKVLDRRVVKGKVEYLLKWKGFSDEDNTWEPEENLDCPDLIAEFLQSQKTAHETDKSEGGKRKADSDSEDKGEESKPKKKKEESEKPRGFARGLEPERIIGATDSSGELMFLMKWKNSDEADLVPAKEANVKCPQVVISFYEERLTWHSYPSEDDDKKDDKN
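HP1-beta protein (50 nM final) preincubated 30 min at room temperature with biotinylated H3(1-18)K9me3 peptide (50 nM) in PBS pH 7.4, 0.01% Tween-20, then compound added for 30 min. AlphaScreen streptavidin donor/nickel chelate acceptor beads (10 ug/mL final), 30 min dark, luminescence read.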
* marks the source's active call; other numbers are inactive results; u = inconclusive; x = not tested or not shown; [ ] = remark or other dose. In the library only some 12% were active in any assay of this set; here they are far more common. Calls come from the whole dose curve; as a rule, active = well fitted curve in the direction sought with a large enough effect; inconclusive = small, poorly fitted or top-dose-only effect, or another doubt; inactive = no such curve, though single readings can be large; an effect the other way counts as inactive or inconclusive. Potency is the fitted concentration of half-maximal effect.

SMILES	G9a block	BAZ2B block	L3MBTL1 inh	Sfp PPTase inh	JMJD2A Tudor inh	HP1b binding inh
CC(NC(=O)COc1ccc(-c2nnco2)cc1)c1ccc(Cl)cc1Cl (stereo not given)	45µM*	-3%	12%	8%	-9%	12%
CCOC(=O)C1=C(C)N=C2SC(C(=O)OC)=CC(=O)N2C1c1cccc(OC)c1 (stereo not given)	7%	u	-20%	u	u	0%
c1cnc2ccc3ncccc3c2c1	u	-17%	-22%	11%	-7%[11.4 µM]	54%
COC(=O)c1ccc(CN2CCCCC2)cc1	x	0%	7%	7%	8%	37%
CCOC(=O)c1ccc(NC(=S)Nc2cccc(N)n2)cc1	-30%	-31%	-14%	8.9µM*	-12%	-5%
CCOc1ccc(C(NC(=O)/C=C/c2ccco2)c2ccc(OC)c(OC)c2)cc1 (stereo not given)	28µM*	u	-10%	u	-34%	-16%
COc1cc2c(cc1OC)C1O[C@](CCCCN3C(=O)c4ccccc4C3=O)(C2)OC2=C1C(=O)OC1(CCCCC1)C2	x	1%[22.9 µM]	x	-13%	x	x
CCN(CC)S(=O)(=O)c1ccc(NC2c3ccccc3C(=O)N2Cc2ccc3c(c2)OCO3)cc1 (stereo not given)	40µM*	0%	x	-4%	-18%	14%
COc1ccc(C(c2nnnn2CCc2ccccc2)N2CCN(C3CCCC3)CC2)cc1OC (stereo not given)	50µM*	u	4%	-2%	-4%	50%
COc1ccc(S(=O)(=O)NCc2ccccn2)cc1NC(=O)c1ccc(C)cc1	-7%	-37%	17%	x	6.3µM*	16%
COc1cc2nc(=S)n(CCCN3CCOCC3)c(N)c2cc1OC	u	-21%	-23%	50µM*	-16%	22%
O=C(c1ccccc1)c1cc(F)c(N2CCOCC2)cc1Cl	11%	9%	12%	-6%	34%	82%
CCOc1ccc(Cl)cc1S(=O)(=O)N1CCC(C(=O)NCc2ccncc2)CC1	24%	6%	x	-4%	-18%	11%
Cc1cc(/C=N/NC(=O)c2ccncc2)c(C)n1-c1ccccc1	u	u	-5%	9%	-27%	2%
CCC(C(=O)NCCCN(CC)CC)n1ncn2c(cc3occc32)c1=O (stereo not given)	u	4%	x	x	-12%	3%
CC(C)(C)OC(=O)N1CCC(NC(=O)c2[nH]cnc2C(=O)Nc2ccon2)CC1	11%[0.501 µM]	56µM*	-1%	x	-23%	63%
CN1CCN(CCCOc2ccc(-c3ccccc3)cc2)CC1	x	-36%	-5%	-9%	u	28%
CC(C)c1ccc(C(=O)NNC(=O)c2n[nH]c(=O)c3ccccc23)cc1	5µM*	8%	1%	x	-15%	27%
COc1ccc(CNC(=O)c2sc3nc4n(c(=O)c3c2C)CCC4)cc1	-38%[59 µM]	-21%	x	x	-30%	-6%
C=CSc1sc(Cl)c(N2CCOCC2)c1[N+](=O)[O-]	-106%[59 µM]	14µM*	-21%	u	50µM*	50µM*
Cc1ccc2[nH]c(O)c(N=NC(=O)c3ccc(NS(=O)(=O)c4cccs4)cc3)c2c1	6%[12.7 µM]	-37%	x	2%	u	23%
